Reference: the supplement of paper PMC3334620
The full ranking holds about 33,000 sequences; the median of “E-score (-0.5 to 0.5)” is about -0.056, and the highest 2% start at about 0.38. This excerpt belongs to a sample that is enriched for the highest values.

Biological target: Stb4 (UniProt P50104)
Assay: PBM E-score (8-mer binding enrichment) (E-score (-0.5 to 0.5)); higher = stronger / more preferred TF binding
Conditions: protein concentration: 200 nM; construct: GST-DNA-binding domain
Description: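 Universal 'all 10-mer' protein binding microarrays (Agilent AMADID 015681) probed with GST-tagged S. cerevisiae TFs (full-length or DBD) made by in vitro transcription/translation (PURExpress), about 100-200 nM. Bound TF was detected with fluorescent anti-GST. Each ungapped 8-mer (which stands for itself and its reverse complement) is scored by the PBM enrichment score (E-score), a modified Wilcoxon-Mann-Whitney statistic from -0.5 to +0.5, computed with the Universal PBM Analysis Suite. Scale: above 0.35 generally sequence-specific binding.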

Chain of UniProt P50104 (P50104 whole entry): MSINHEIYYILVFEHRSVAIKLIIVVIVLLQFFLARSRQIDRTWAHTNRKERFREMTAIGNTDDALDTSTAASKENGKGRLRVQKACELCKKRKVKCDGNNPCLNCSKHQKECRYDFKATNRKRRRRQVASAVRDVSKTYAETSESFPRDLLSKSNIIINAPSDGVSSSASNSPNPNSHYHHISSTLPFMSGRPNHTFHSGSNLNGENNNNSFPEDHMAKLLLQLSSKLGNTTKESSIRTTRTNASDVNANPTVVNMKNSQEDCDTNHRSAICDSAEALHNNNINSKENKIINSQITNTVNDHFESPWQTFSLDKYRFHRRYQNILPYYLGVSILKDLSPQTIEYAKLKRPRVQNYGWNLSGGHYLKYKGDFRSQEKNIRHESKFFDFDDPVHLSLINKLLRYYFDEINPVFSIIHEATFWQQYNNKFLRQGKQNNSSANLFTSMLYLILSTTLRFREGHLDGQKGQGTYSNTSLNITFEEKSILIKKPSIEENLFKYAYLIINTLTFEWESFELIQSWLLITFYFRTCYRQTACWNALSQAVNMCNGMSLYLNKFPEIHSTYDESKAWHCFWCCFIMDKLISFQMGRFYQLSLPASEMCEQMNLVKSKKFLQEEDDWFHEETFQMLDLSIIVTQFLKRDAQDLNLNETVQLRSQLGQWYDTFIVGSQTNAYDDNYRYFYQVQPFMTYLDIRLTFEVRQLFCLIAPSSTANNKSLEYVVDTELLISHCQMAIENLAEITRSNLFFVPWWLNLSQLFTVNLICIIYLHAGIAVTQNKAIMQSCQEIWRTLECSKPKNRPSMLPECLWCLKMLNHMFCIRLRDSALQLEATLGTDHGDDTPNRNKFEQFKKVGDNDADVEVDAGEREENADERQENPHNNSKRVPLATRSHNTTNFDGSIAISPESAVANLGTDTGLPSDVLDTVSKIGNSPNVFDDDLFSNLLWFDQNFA

Sequence | PBM E-score
CACGCTTC | 0.0187
GCGAAATA | 0.0947
GTTGCCAA | -0.164
AATCGGAT | 0.424
ATCAAATG | 0.129
GATGCCGA | 0.411
CAGATCTG | -0.205
CTCCGAAG | 0.413
CAGGGAGA | -0.266
CTTCCGTA | 0.379
AGTCTCGA | -0.0187
CAATTCTA | -0.196
CGTCGGAC | 0.269
CCCGAGGC | 0.388
CGGGTAAA | 0.424
GCGGGTAA | 0.325
ACTAGGTA | -0.202
ACGTTCCC | 0.11
AACCGAGC | 0.418
ATTCCCGC | 0.295
CTACCCGA | 0.464
GTGTAAAA | -0.0759
ACCGAGAG | 0.342
GGACGGAA | 0.328
ACGAAACC | -0.0179

Sequence | PBM E-score
TCCGAGGA | 0.453
AGACCTTG | -0.312
ATGCCGCA | 0.0956
CCGTTCCC | 0.273
ACGAGGGA | -0.0722
GTAAGTAC | 0.00926
CCCATTCA | -0.0249
GGGGTTAA | 0.0779
CATCCCGC | 0.122
CCCGAGTC | 0.395
GTACTGTA | -0.171
GCGAGCCC | -0.0138
AACCCGAT | 0.285
CGGGGCCA | 0.22
CCTTCCTA | -0.354
GTCCCGAA | 0.406
GGTGCCCA | -0.147
GAGTCGGA | 0.387
CGGACCGC | 0.29
GGTCGGAC | 0.144
ATGTTCCA | -0.0991
GACAAGTA | -0.0988
TCAGATCA | -0.235
CTGGCAGC | -0.168
TATTCCAA | -0.113

Sequence | PBM E-score
TGCGAGAA | -0.132
CCACCACG | -0.109
GGCCGAGA | 0.347
ATTAACCA | -0.136
CCCGGAAC | 0.416
CTCGGGCA | 0.325
CTCGGCAG | 0.444
CGGTAACA | 0.238
CCCTCGTC | 0.0826
CTCAGATC | -0.103
CCACTCTC | 0.0625
AATTCGTA | 0.0882
ATCCGGAT | 0.459
GGGAACAA | 0.225
CCGAATCC | 0.427
ACTCCTTA | -0.0987
ACTTTTCG | 0.0867
AGATGAAG | -0.0847
ACGTCCCT | -0.32
CGGAAAGA | 0.407
CTATCGAG | -0.194
GGGAAGGA | 0.0823
CGCCCGGA | 0.328
CCGATCCA | 0.238
CTGTCGGA | 0.353

Sequence | PBM E-score
AGGAAGCA | -0.109
CAGAACGC | -0.126
ATTCAACC | 0.00448
TAGTCGGA | 0.405
GTCCGGAC | 0.283
GCCCAGGA | -0.0894
CGGTGCTA | 0.103
GCGGAAAA | 0.332
CACCCGAA | 0.436
AAGGGAGC | -0.0979
GCGGATCA | 0.196
ACGAAGAA | -0.0766
CCGAGTTC | 0.396
AAATTGCG | 0.114
GGTTCGCA | 0.0434
AGTTCGGG | 0.426
CCGATCCC | 0.34
CCGACGCG | 0.397
CCGAGAGC | 0.388
AATACTGG | -0.159
CGTGGGGC | -0.121
GACGGAAC | 0.317
ATAGGATA | -0.00309
ACGCTGAG | -0.29
CTGCTAAC | -0.0715

Sequence | PBM E-score
ACGAGACG | 0.0568
GTAACCGA | 0.386
AGGTACGA | -0.0929
GTGAAGAA | -0.139
ACTCGAGG | -0.152
CAGGCGAG | -0.294
CGGTCCCC | 0.141
AACCGATG | 0.222
CCCATAGC | -0.0731
GGACCCCA | -0.0727
CTATCCGC | 0.396
AGAGGGCA | -0.289
TACGGATA | 0.385
ATTAGCAC | 0.00903
TCACCCGA | 0.407
ACTCGGGA | 0.44
TCAACCGA | 0.291
GAGGAGGA | -0.152
TATGCCCA | -0.104
CACAACCC | -0.0519
GGACCCTA | -0.144
CGCGAGCG | -0.016
AGCCGATA | 0.344
ATCTTCGG | 0.423
TCCGCAGA | 0.0922

Sequence | PBM E-score
CACCTGCG | -0.018
ACGAGCCG | 0.292
CAACTAGG | -0.0487
AGGCTCTA | -0.08
CGGAAATC | 0.366
AGCCGACG | 0.353
CGGTCGGA | 0.388
AAATTCCC | 0.167
GGGCGGAA | 0.308
AGAAGGGG | -0.169
ACGTGATA | -0.167
GCGGCCGA | 0.217
CTATTGCA | -0.0693
AACCAAGA | -0.0962
AGTTACTA | -0.103
CGCTCGTA | -0.176
GACGGATA | 0.385
AGAGCCGG | 0.24
CGCCACGC | -0.108
CCAAACTC | -0.0175
AAATCGGA | 0.399
ACCGAAGA | 0.359
ATTTGGGG | -0.0633
ACTTCCGG | 0.411
CCGAACGA | 0.379

Sequence | PBM E-score
CACTCGAA | -0.267
CCGGGCCC | 0.303
AGGAAGAA | -0.278
GATGTGGC | -0.0114
CTCGAATA | 0.0163
AACCACAG | -0.177
ACTGATCT | -0.0326
ATTCGGGA | 0.415
GGGTCGAA | 0.0324
AGCTCGTA | -0.189
AACGATAT | -0.0769
AACATCCG | 0.45
AGATCGGG | 0.28
AATCCGAC | 0.346
AGACGGAC | -0.0259
ACGAGCAC | -0.133
GGGATATA | 0.168
AGTATCAT | 0.0471
CACCGAAA | 0.201
CGGATCTC | 0.3
CGAGAAGA | 0.0362
AGTCACAA | -0.173
ATATTCGC | -0.034
